Reference: PubChem BioAssay
A number with no mark means an inactive call. A call without a number means that no potency is given here. For part of these data: Potency and affinity values are given separately. Active and inactive are the calls of the source. Unless noted, the rule behind the calls is not given here.

Key:
[1] = antimalarial activity against Dd2 strain (AID 2302;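 active = growth inhibition above 50% at the single 2 µM test dose, taken to imply half-maximal potency below 2 µM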); conditions: P. falciparum Dd2 in RBCs, LDH growth readout, 72 h; at 2 µM; stronger effect = higher value
[2] = human hepatoma cell viability loss – ATP luminescence, cytotoxicity control for P. falciparum antimalarial project, primary screen (AID 2303;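 active = inhibition above 50%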); conditions: HepG2 viability, 24-48 h, at 10 µM, stronger effect = higher value
[3] = target: L-lactate dehydrogenase (Plasmodium falciparum (isolate CDC / Honduras)) (UniProt Q27743); assay: PfLDH activity inhibition – cell lysate, 3D7 strain, counter-screen for P. falciparum growth inhibition project (AID 2304); conditions: P. falciparum 3D7 crude extract, LDH APAD/NBT absorbance; at 2 µM; stronger effect = higher value
Sequence of L-lactate dehydrogenase (Plasmodium falciparum (isolate CDC / Honduras)) (Q27743 whole entry, looked up): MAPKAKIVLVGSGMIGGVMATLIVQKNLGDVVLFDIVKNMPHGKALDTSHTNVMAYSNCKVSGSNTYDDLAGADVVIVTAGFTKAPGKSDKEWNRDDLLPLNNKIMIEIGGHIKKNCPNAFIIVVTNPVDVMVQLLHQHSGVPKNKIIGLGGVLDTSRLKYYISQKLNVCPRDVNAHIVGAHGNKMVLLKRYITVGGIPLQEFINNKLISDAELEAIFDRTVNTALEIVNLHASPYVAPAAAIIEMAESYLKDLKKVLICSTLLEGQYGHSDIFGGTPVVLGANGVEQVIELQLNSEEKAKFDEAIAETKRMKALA

[4] = inhibition of 3D7 malaria parasite growth – strain 3D7 (AID 2306); conditions: P. falciparum 3D7 erythrocytic growth, LDH absorbance, 72 h; at 2 µM; stronger effect = higher value
[5] = target: Calcium-dependent protein kinase 1 (Plasmodium falciparum (isolate 3D7)) (UniProt P62344); assay: PfCDPK1 kinase inhibitors, biochemical, TCAMS library (AID 1159585; cut-off not given, nearly all actives have IC50 up to about 0.98 µM;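 note: inhibitors leave more ATP so luminescence rises with inhibition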); conditions: recombinant PfCDPK1, Kinase-Glo ATP depletion luminescence
Sequence of Calcium-dependent protein kinase 1 (Plasmodium falciparum (isolate 3D7)) (P62344 whole entry, looked up): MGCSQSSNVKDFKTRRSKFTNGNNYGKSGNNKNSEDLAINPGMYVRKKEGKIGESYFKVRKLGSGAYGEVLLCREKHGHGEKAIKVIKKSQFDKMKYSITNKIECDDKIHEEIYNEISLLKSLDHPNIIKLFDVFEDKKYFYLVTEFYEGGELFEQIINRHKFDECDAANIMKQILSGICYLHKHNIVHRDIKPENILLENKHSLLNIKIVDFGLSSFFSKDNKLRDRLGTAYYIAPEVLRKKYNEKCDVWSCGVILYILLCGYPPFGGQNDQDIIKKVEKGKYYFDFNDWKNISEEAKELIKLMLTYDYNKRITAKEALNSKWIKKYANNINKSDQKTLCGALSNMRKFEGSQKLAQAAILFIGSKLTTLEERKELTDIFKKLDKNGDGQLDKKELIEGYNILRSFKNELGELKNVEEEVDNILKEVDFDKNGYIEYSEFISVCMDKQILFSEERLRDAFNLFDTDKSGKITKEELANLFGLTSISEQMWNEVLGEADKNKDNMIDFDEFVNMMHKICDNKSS

[6] = target: Plasmodium falciparum protein kinase 6 (PK6, PF3D7_1337100) (UniProt Q8IDW1); assay: PfPK6 kinase inhibitors, biochemical, TCAMS library (AID 1159586); conditions: recombinant PfPK6, Kinase-Glo ATP depletion luminescence
Sequence of Plasmodium falciparum protein kinase 6 (PK6, PF3D7_1337100) (Q8IDW1 1-305): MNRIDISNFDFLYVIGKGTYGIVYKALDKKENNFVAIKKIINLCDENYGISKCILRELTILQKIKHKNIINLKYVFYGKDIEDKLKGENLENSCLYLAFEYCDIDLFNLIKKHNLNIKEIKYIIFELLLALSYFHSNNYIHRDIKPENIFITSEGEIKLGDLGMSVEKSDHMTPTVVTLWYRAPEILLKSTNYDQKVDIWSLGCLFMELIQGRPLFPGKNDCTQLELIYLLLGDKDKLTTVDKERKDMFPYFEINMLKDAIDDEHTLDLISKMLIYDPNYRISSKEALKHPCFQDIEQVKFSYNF

[7] = target: Protein kinase 7 (PK7), Plasmodium falciparum 3D7 (PF3D7_0213400) (UniProt Q7YTF7); assay: inhibition of Plasmodium PK7 catalytic activity – biochemical, TCAMS antimalarial set, Kinase-Glo luminescence (AID 1159587); conditions: recombinant PfPK7, Kinase-Glo ATP depletion luminescence
Sequence of Protein kinase 7 (PK7), Plasmodium falciparum 3D7 (PF3D7_0213400) (Q7YTF7 1-343): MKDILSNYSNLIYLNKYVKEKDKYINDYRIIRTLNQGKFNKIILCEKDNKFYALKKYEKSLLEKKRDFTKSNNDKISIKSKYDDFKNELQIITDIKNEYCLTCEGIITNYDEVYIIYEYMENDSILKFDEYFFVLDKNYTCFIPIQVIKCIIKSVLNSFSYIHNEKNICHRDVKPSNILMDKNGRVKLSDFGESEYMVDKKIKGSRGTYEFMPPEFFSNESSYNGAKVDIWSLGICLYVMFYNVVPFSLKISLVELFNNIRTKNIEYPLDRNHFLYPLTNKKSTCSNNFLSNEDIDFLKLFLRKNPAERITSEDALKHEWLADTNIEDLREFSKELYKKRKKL

[8] = target: Calcium-dependent protein kinase 4 (Plasmodium falciparum (isolate 3D7)) (UniProt Q8IBS5); assay: PfCDPK4 kinase inhibitors, biochemical, TCAMS library (AID 1159588; cut-off not given, nearly all actives have IC50 up to about 0.91 µM); conditions: recombinant PfCDPK4, Kinase-Glo ATP depletion luminescence
Sequence of Calcium-dependent protein kinase 4 (Plasmodium falciparum (isolate 3D7)) (Q8IBS5 whole entry, looked up): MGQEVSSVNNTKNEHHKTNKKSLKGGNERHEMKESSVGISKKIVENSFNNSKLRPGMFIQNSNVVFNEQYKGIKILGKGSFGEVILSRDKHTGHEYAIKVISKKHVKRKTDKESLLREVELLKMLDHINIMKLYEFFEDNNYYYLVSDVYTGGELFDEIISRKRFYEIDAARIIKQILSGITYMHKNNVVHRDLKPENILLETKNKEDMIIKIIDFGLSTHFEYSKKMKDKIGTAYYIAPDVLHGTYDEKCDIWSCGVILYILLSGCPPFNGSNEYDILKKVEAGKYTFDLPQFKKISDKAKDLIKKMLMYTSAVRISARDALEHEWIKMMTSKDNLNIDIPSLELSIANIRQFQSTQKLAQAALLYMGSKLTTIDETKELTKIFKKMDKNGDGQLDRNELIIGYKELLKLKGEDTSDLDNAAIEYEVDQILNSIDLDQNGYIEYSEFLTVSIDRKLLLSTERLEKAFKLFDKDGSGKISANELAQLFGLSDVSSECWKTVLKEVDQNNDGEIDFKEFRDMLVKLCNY

Row | SMILES | growth inhibition [1] | inhibition [2] [%] | inhibition [3] [%] | growth inhibition [4] | outcome [5] | outcome [6] | outcome [7] | outcome [8]
1 | CCCCCN1CCCC(NS(=O)(=O)c2ccc(C(=O)Nc3ccc(C(F)(F)F)cc3)cc2)C1 (centres undefined) | 20% | 41 | 4 | 98% (active) | inactive | inactive | inactive | inactive
2 | COc1ccc2nccc([C@@H](O)CN3CCC(NC(=O)/C=C/c4ccc(Cl)c(C(F)(F)F)c4)CC3)c2c1 | 89% (active) | 11 | -4 | 102% (active) | inactive | inactive | inactive | inactive
3 | N#Cc1ccc(N2CCN(Cc3cccc(-c4cccc(-c5nc6ccc(C(F)(F)F)cc6[nH]5)c4)c3)CC2)nc1 | 50% (active) | 15 | 6 | 99% (active) | inactive | inactive | inactive | inactive
